# The full list was thinned out, with hits kept by preference.
# Pf Dd2 inh: Plasmodium falciparum Dd2 growth inhibition | 120,000 tested, 4.3% active | AID 1347417 | Potency, µM (titrated, usually from 28.9 µM), without a hit: at the top dose activity, negative = inhibition, actives largely listed as inhibitors | P. falciparum Dd2 growth, SYBR Green, 72 h; active = well fitted inhibition curve with a large enough effect;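 also: plate controls were DMSO vehicle for no effect and reference drug for full effect; nearly all actives have a fitted effect of over 65% in size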
#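 Readout: SYBR Green fluorescence, 485 nm excitation, 535 nm emission, after ~16 h lysis at 37C. Before that, Dd2-infected red cells (2.5% hematocrit) grew 72 h with compound, 29 uM top final concentration.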
# * marks the source's active call; other numbers are inactive results; i = inactive; ! = a repeat was not active; [ ] = another dose, or the depositor's remark. Potency is read from the fitted curve at half-maximal effect.
SMILES,Pf Dd2 inh
CN1CCc2nc3sc(C(=O)Nc4ccccc4OC(F)(F)F)c(N)c3cc2C1,-14%
CCN(CC)Cc1cnc2c(C(=O)N3[C@H]4CCNC[C@@H]3CC4)cnn2c1,1%
CCC1(C(=O)Nc2cccc(OC)c2)CCCCC(=O)N1 (stereo not drawn),14%
COc1cccc(N2CC(C(=O)NCCOc3ccccc3)NC2=O)c1 (stereo not drawn),12%
COCCNC(=O)[C@H]1C[C@H](Oc2ccccc2)CN1C(=O)NCCc1ccccc1,i
O=C(Nc1ccc(Cl)cc1Cl)c1cnn2c1CN(C(=O)c1ccccc1F)CC2,-1%
CC1(C(=O)NC2CCCCC2)Cc2ccccc2C(=O)N1Cc1ccc(F)cc1 (stereo not drawn),19%
COc1cccc(CN2CCc3c(cc(C(=O)Nc4cccc(C)c4C)n3C)C2)c1,4.5µM*
O=C(Cn1nc2c(cc1=O)CCCCC2)NCCc1ccc(O)cc1,-7%
CC(C)CCN1C(=O)CC[C@]2(C(=O)NCCc3cccnc3)CCCC[C@@H]12,i
CC(=O)NCC(=O)N1CCCC(C(=O)Nc2cccc(-c3ccc(F)cc3)c2)C1 (stereo not drawn),-16%
CCc1nn2c(=O)cc(COC(=O)C(c3ccccc3)c3ccccc3)nc2s1,-2%
COc1ccc(C2Cn3nnc(-c4noc(C5CC5)n4)c3CO2)cc1 (stereo not drawn),i
Cc1nonc1CN(C)C(=O)c1coc(COc2ccc(F)cc2Cl)n1,i
COc1ccc(-c2noc([C@@H]3CCCN3C(=O)c3cc(Cl)ccc3OC)n2)cc1,-9%
CCCc1cc(C(=O)NCCc2nc(-c3ccccn3)no2)n[nH]1,-15%
COc1ccc(CC(=O)N2CC(CO)C3(CCNCC3)C2)cc1OC (stereo not drawn),21%
COCCN(C)C[C@H]1C[C@H](CO)CN(C(=O)CN2CCc3ccccc3C2)C1,-20%
Cn1ncc2c(C(=O)NCc3ccc(F)cc3)cc(-c3ccc([S+](C)(=O)[O-])cc3)nc21,-16%
O=C(CCc1conc1-c1ccccc1)NCc1ccccc1F,-19%
COCCCNC(=O)N1CCCCCCN(C)C(=O)CC1,-1%
CCN1c2cc(C(=O)NCc3ccccc3F)ccc2C(=O)N2CCCCCC21 (stereo not drawn),-19%
COc1cccc(S(=O)(=O)N2CCC3(CC2)CC(OCC2CC2)CCO3)c1 (stereo not drawn),-2%
COCCNC(=O)c1cc(C2CC2)nc2c1c(C1CCCN1)nn2C (stereo not drawn),-5%
O=C(CN1CC2CC(C1)[C@H]1CCCC(=O)N1C2)NCCN1CCOCC1 (stereo partly drawn),11%
SMILES,Pf Dd2 inh
Cc1ccc(CN2Cc3[nH]cnc3C[C@H]2c2nc(-c3ccc4ccccc4c3)no2)cc1,-29%[44.1 µM]
COc1ccc(C2=CC(c3cc(Br)ccc3F)n3c(nc4ccccc43)N2)cc1 (stereo not drawn),-23%
CN(CC1CCOC1)C(=O)Nc1ccc(C(F)(F)F)cc1 (stereo not drawn),i[5.79 µM]
CC(=O)N1CCc2cc(Br)cc(S(=O)(=O)N3CCN(c4cccc(C(F)(F)F)c4)CC3)c21,10µM*
CC(C)C(=O)NC1CCN(C(=O)N2CC3CC(C2)[C@H]2CCCC(=O)N2C3)CC1 (stereo partly drawn),14%
Cc1noc(C)c1[S+](=O)([O-])N1CCC2(CC1)COc1ccccc1NC2=O,8.9µM*
Cc1ccc(NC(=O)Cn2cc(C(=O)C3CC3)c3ccccc32)cc1C,314%[5.79 µM]
CCNC(=O)N1CCC[C@@H](O)[C@H](NC(=O)c2ccc(OCCOC)cc2)C1,-28%[44.1 µM]
COCC1(C(=O)N2CCC3(CC2)C(=O)N(C)c2ccccc23)CCC1,-13%
OC(COc1ccccc1CNCCc1ccccc1)CN1CCSCC1 (stereo not drawn),1.6µM*
Cn1c(CCC(=O)NCc2ccon2)nc2cc(S(=O)(=O)N3CCCC3)ccc21,4%
CO[C@H]1C(=O)N(C(C)C)[C@H]1C1CCN(C(=O)Cn2nc(C(F)(F)F)cc2C)CC1,-3%
O=C(Nc1ccc2ncnc(N3CCCCC3)c2c1)c1ccc(F)c(F)c1,-7%
O=C(CCC1N=C2c3ccccc3N=C(SCc3ccc(Cl)cc3)N2C1=O)NCc1cccs1 (stereo not drawn),57%
CC(C)N1C[C@H](O)C[C@H]1c1nnc2n1CCN(C(=O)c1nccn1C)CC2,1%
CCOC(=O)C1CCN(C(=O)C2CCN(c3nnc(C)c4c(C)n(-c5ccccc5)nc34)CC2)CC1,3.2µM*
Cc1c(C(=O)NCCN(C)C)oc2c1-c1nn(Cc3cccc(Cl)c3)cc1CC2,-7%
Cc1ccc(C2Cn3nnc(-c4noc(COc5ccc(F)cc5)n4)c3CO2)cc1 (stereo not drawn),-24%
CC(O)CN1CC2(CCC1=O)CCN(CCCn1ccnc1)CC2 (stereo not drawn),0%
NC(=O)N1CCCC1C(=O)N1CCC(c2cc(Cc3ccccc3)[nH]n2)CC1 (stereo not drawn),5%
Cc1cccc(N2CCN(C(=O)c3cn(CC(C)C)c(=O)c4c3c3ccccc3n4C)CC2)c1C,11µM*
COc1ccc(Cn2c(C(=O)O)c(CNC3CCC(C)CC3)c3ccc(C)cc32)cc1 (stereo not drawn),-9%
Cc1ccc(/C=C/c2onc(C)c2S(=O)(=O)N2CCC(C(=O)N3CCN(c4cc(C)ccc4C)CC3)CC2)cc1,8.9µM*
Cc1ccc(C(=O)N2CCCN(C(=O)C3CC3)C(c3ccccc3)CC(=O)NCC2)cn1 (stereo not drawn),-1%
Cc1ccc(C)c(C(=O)N2CCC3(CC2)NC(=O)N(c2ccc(F)cc2)N3)c1,-14%
SMILES,Pf Dd2 inh
Cc1ccc(Nc2nc(C)c(NC(=O)c3ccc(C)cc3)c(Nc3ccc(C)cc3)n2)cc1,8.9µM*
Cc1ccc(C2(O)CCN(C(=O)c3ccc4ncccc4c3)CC2)nc1,4µM*
CN1c2cc(C(=O)Nc3cccc(OC(F)(F)F)c3)ccc2C(=O)N2CCCCC21 (stereo not drawn),-20%
Clc1ccc(-c2cnc([C@@H]3COCCN3Cc3cnc[nH]3)[nH]2)cc1,-5%[44.1 µM]
Cc1ccc(NC(C)(C)C(=O)N2CCC3(CC2)CN(C)CCN3C)cc1,i
Cc1noc(C2CC3(CCN(C(=O)CCC4CCCC4)CC3)CN2C)n1 (stereo not drawn),4.5µM*
CCOC(=O)N1CCC(NC(=O)c2cnn(-c3ccccc3)c2C2CCN(C(=O)OC(C)(C)C)CC2)CC1,-20%
COc1ccc(F)c(CN2CCCC3(CCN(C(=O)c4ccsc4)C3)C2)c1 (stereo not drawn),8%
COC(=O)C1=C(C)N=C2SC=C(CC(=O)NCc3ccccc3)N2C1c1ccccc1F (stereo not drawn),-19%
Cc1ccc(-n2c(C3CCN(C(=O)c4ccc(C(C)(C)C)cc4)CC3)n[nH]c2=O)cc1,4.5µM*
O=C(c1ccccc1)N1CCC(N2CCCC2=O)CC1,-1%[44.1 µM]
COc1ccc(-c2nccc3c(=O)cc(N4CCOCC4)oc23)cc1OC,-4%[44.1 µM]
Cc1cn2nc(-c3nc(C4CCCN(C(=O)Cc5cccc(F)c5)C4)no3)cc2c(=O)[nH]1 (stereo not drawn),4µM*

# Screens deposited in PubChem BioAssay by National Center for Advancing Translational Sciences (NCATS).
